The record followed here is PubChem BioAssay (NCI).

Experiment in all cases: NCI-60 one-dose screen, 48 h (100 = growth as untreated, 0 = no growth, -100 = all killed)
What all share (conditions): 10 µM unless noted

Assay [1] deals with NCI-H23 lung.
Assay [2] deals with NCI-H226 lung.
The subject of assay [3] is NCI-H322M lung.
Assay [4] concerns HOP-62 NSCLC.
In assay [5] the test system is NCI-H460 lung.
Assay [6] concerns HOP-92 NSCLC.
Assay [7] deals with NCI-H522 lung.
Assay [8] relates to A549/ATCC NSCLC.
Assay [9] concerns 786-0 renal.
Assay [10] concerns COLO 205 colon.

About 83,000 compounds went through this panel and 20% of them were active in at least one assay; those are over-represented in the sample as a whole.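 Step 1: grow cells in 96-well plates. Step 2: add test compound at a single concentration. Step 3: incubate 48 h. Step 4: record percent growth.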 Unmarked numbers belong to inactive results. Activity calls are given as the source filed them. How the source made its calls: active means growth percent below 10; inactive means the rest.

Turning to `COc1cc(C)c(C2C(C#N)=C(N)Oc3n[nH]c(-c4cccs4)c32)cc1C(C)C` (stereo not given), the growth in assay [1] was 93.9%; in assay [2] it was 101%; in assay [3] it was 108%; in [4], 96.8%; in assay [5] it was 107%; in [6], 99.7%. The growth in assay [7] was 91.2%; in assay [8] it was 86.7%; in assay [9] it was 103%; in [10] it was 118%.
In the case of `O=C1c2cc3c(cc2-c2c1c1ccc(F)cc1c(=O)n2C[C@H](O)[C@@H](O)[C@H](O)CO)OCO3`, the growth in assay [1] is -31.9% (active); in assay [2], -17.4% (active); in [3], 13%; in assay [4] it was -7.29% (active); in assay [5], 3.2% (active); in [6] it was 6.56% (active). In addition, the growth in [7] is -22.1% (active); in assay [8], -33.7% (active); in [9], 4.19% (active); in assay [10], -31.1% (active).
Take `CN(C)c1ccc(N=Nc2ccccn2)c(O)c1`: the growth is 16.1% in [1]; 14.4% in assay [2]; 21.9% in assay [3]; 7.8% (active) in [4]; 5.5% (active) in assay [5]; 57.9% in assay [6]. Moreover, the growth in [7] is 27.1%; in [8] it was 11.8%; in assay [9], 15%; in [10], 17.3%.
Turning to `Clc1ccc2c(NCCCNc3nc(-n4ccnc4)nc4ccccc34)ccnc2c1`, the growth in assay [1] was 96.1%; in assay [2], 90.4%; in assay [3] it was 94.7%; in [4] it was 83%; in assay [5] it was 95.2%; in assay [6], 58%. The growth is 89% in assay [7], 92.3% in assay [8], 77.6% in assay [9] and 87.7% in [10].
Turning to `COc1ccc(-c2nc(SCC(=O)Nc3ccc(C(=O)/C=C/c4ccc(Cl)cc4)cc3)[nH]c(=O)c2C#N)cc1`, the growth was 85.4% in assay [1]; 96.3% in assay [2]; 88.8% in [3]; 100% in [4]; 99.1% in assay [5]; 81.7% in [6]. Besides, the growth in assay [7] was 77.4%; in assay [8], 101%; in [9], 105%; in [10], 86.8%.
For the molecule `COc1ccc(/C=C(\C#N)C(=O)Nc2cccc(Nc3nc(SC)nc(-c4cccc([N+](=O)[O-])c4)c3C#N)c2)cc1OC`, the growth was 88.5% in assay [1]; 91.8% in assay [2]; 100% in assay [3]; 91.3% in assay [4]; 100% in assay [5]; 111% in assay [6]. Moreover, the growth in assay [7] is 97.2%; in [8], 103%; in assay [9], 106%; in [10], 112%.
With `CCN1CCN(c2nc(NCCNc3ccnc4cc(Cl)ccc34)c3ccccc3n2)CC1`, the growth in assay [1] is 69%; in assay [2], 27.2%; in assay [3], 42.3%; in [4], 24.9%; in assay [5], 1.75% (active); in assay [6], 32.7%. In addition, the growth in [7] is 18%; in assay [8] it was 0.344% (active); in assay [9], 4.75% (active); in [10], -60.6% (active).
With `CC(=O)c1cc2c(N)c(C(=O)Nc3ccccc3)sc2nc1C`, the growth in [1] was 91.5%; in assay [2], 92%; in [3], 50.8%; in [4], 75.1%; in [5], 15.9%; in [6], 57.6%. Further, the growth in assay [7] is 66.5%; in assay [8], 28.4%; in assay [9], 77.2%; in assay [10], 4.95% (active).
In the case of `CC(=O)Oc1ccc(Cl)cc1CN(C(C)=O)C1CCCCC1`, the growth was 116% in [1]; 96.3% in assay [2]; 101% in assay [3]; 102% in assay [4]; 114% in assay [5]; 83.4% in assay [6]. The growth in [7] is 88.2%; in assay [8], 106%; in assay [9], 90%; in assay [10], 104%.
Take `C=C(C)[C@@H]1CC[C@]2(C(=O)OC)CC[C@]3(C)[C@H](CC[C@@H]4[C@@]5(C)C/C(=C/c6ccc(OC)cc6)C(=O)C(C)(C)[C@@H]5CC[C@]43C)[C@@H]12`: the growth in [1] was 84.8%; in [2], 97.2%; in [3] it was 106%; in assay [4], 99.9%; in [5], 101%; in assay [6], 77.9%. The growth in assay [7] was 78.8%; in assay [8], 89.5%; in assay [9], 92.2%; in assay [10], 94.4%.
Regarding `CC1=C/C(=C(\c2ccc(N(C)C)cc2)c2ccc([N+](C)(C)C)cc2)C=CC1=[N+](C)C`, the growth in assay [1] is 80.4%; in assay [2], 88.4%; in assay [3], 104%; in assay [4] it was 37%; in assay [5], 74.9%; in assay [6] it was 56.5%. Besides, the growth was 97.2% in assay [7], 29.2% in assay [8], 94.7% in [9] and 66% in [10].
For `N#Cc1nnn(-c2ccc(S(N)(=O)=O)cc2)c1NCC(=O)c1ccccc1`, the growth in assay [1] is 98%; in assay [2] it was 88.2%; in [3], 91.2%; in [4] it was 91.7%; in assay [5], 101%; in [6] it was 86.6%. For the same molecule, the growth in [7] is 83.9%; in assay [8], 93.3%; in assay [9], 102%; in assay [10] it was 104%.
`C=C1c2nc3ccccc3n2C=C(c2ccc(OC)cc2)N1Cc1ccccc1`: the growth in [1] was 81.3%; in assay [2], 102%; in [3] it was 102%; in [4] it was 136%; in assay [5] it was 90.8%; in assay [6] it was 95.9%. Besides, the growth in [7] was 64.5%; in assay [8] it was 96%; in assay [9], 83.6%; in [10] it was 92.8%.
As to `Cc1nc2c3c(-c4ccccc4)c(-c4ccccc4)oc3ncn2n1`, the growth in assay [1] was 93.1%; in assay [2], 92.2%; in assay [3] it was 102%; in [4] it was 90.7%; in assay [5], 98%; in [6] it was 81.7%. In addition, the growth in assay [7] is 80.8%; in assay [8], 101%; in assay [9], 99.1%; in assay [10] it was 110%.
